By AC50 is commonly meant the concentration at which the activity in the assay is half-maximal.

The values that follow come from PubChem BioAssay (EPA / NIEHS).

Calls of active or inactive are those of the source. The calls were made as follows: active = hit-call score of the fitted dose curve at least 0.9, where 1 is the maximum; inactive = score below 0.9.

Sequence of Heat shock factor protein 1 (Homo sapiens) (Q00613 whole entry, looked up): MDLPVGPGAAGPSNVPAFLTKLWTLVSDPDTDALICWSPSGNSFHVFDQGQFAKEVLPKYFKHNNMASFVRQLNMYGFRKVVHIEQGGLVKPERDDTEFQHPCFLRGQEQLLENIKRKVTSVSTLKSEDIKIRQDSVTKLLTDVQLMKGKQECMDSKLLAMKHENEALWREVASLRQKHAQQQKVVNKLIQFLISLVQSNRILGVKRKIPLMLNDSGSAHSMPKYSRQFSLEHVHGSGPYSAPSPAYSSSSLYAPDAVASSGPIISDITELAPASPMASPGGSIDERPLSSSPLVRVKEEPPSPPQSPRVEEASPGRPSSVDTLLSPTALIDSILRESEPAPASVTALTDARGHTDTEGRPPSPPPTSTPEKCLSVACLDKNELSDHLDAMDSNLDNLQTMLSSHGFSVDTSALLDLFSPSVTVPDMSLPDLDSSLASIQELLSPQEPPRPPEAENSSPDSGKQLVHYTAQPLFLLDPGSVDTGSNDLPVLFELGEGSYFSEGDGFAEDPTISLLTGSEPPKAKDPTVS

For one assay, the target named is Heat shock factor protein 1 (Homo sapiens) (UniProt Q00613). Kind of assay: ATG_HSE_CIS: Attagene CIS-FACTORIAL HepG2 Assay for human Heat Shock Transcription Factor 1 (HSE) (AID 2282953). Conditions: HepG2 HSE cis-reporter, Attagene RNA transcription; actives raise or lower the signal. In short, it runs like this:
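Using HepG2 with transfected cis-driven reporter constructs, compound effects on endogenous factor activity are scored as reporter mRNA change at 24 h. Detection: RT-PCR, HpaI digestion, capillary electrophoresis; bidirectional fitting to DMSO.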
In the case of `O=C(c1ccccc1)C(O)c1ccccc1` (stereo not drawn), the molecule was called inactive.
Same read-out and setting: for `Cc1ccc2c(c1)C(=O)OC2=O` the value was “inactive”.
Take `CCCCCCC(CO)CCCC` (stereo not drawn): the molecule was called inactive.
Same read-out and setting: for `CCCOCCO` the value was “inactive”.
Take `FC(F)(F)COCC(F)(F)F`: the result was inactive.
As for `O=C(Nc1ccc([N+](=O)[O-])cc1)Nc1ccc([N+](=O)[O-])cc1` (tested in a mixture with another compound), the molecule was classed as inactive.
The same measure, in the same setting: in the case of `COc1cc(Cl)c(OC)cc1N` it was “inactive”.
For `CCCCCC(C=O)=Cc1ccccc1`, the AC50 is 173 µM (active).
`CSc1c(Cl)c(Cl)c(Cl)c(Cl)c1Cl`: the result was inactive.
As for `CCCC1O[C@@H]2C[C@H]3[C@@H]4CCC5=CC(=O)C=C[C@]5(C)[C@H]4[C@@H](O)C[C@]3(C)[C@]2(C(=O)CO)O1` (stereo partly drawn), the outcome was inactive.
Same read-out and setting: for `C=C(CC(=O)O)C(=O)O` the value was “inactive”.
Same read-out and setting: in the case of `O=C(O)CNc1ccccc1` it was “inactive”.
On to `C[C@H]1O[C@@H](O[C@H]2[C@@H](O)C[C@H](O[C@H]3[C@@H](O)C[C@H](O[C@H]4CC[C@@]5(C)[C@H](CC[C@@H]6[C@@H]5C[C@@H](O)[C@]5(C)[C@@H](C7=CC(=O)OC7)CC[C@]65O)C4)O[C@@H]3C)O[C@@H]2C)C[C@H](O)[C@@H]1O`, for which the AC50 is 0.194 µM (active).
Take `CCc1ccc(O)cc1`: the molecule was classed as inactive.
With `NC(=S)NNC(N)=S`, the molecule was called inactive.
With `O=C1OC[C@H](Cc2cccc(O)c2)[C@H]1Cc1cccc(O)c1`, the molecule was classed as inactive.
Take `C=CCOC(=O)CCCCCC`: the molecule was called inactive.
Still for that read-out and setting: in the case of `Nc1ccn([C@H]2CS[C@@H](CO)O2)c(=O)n1` it was “inactive”; in that of `CCCCC1CCC(O)CC1` (stereo not drawn), “inactive”; in that of `COc1cccc(OC)c1O`, “inactive”.
On the same count and under the same terms, in the case of `CCC1(c2ccccc2)C(=O)NCNC1=O` it was “inactive”; in that of `CC(=O)Nc1ccc(C(=O)CCl)cc1`, “inactive”.
Take `CCCC(C)=O`: the molecule was classed as inactive.
In the case of `CS(=O)(=O)c1ccc(C2=C(c3ccccc3)C(=O)OC2)cc1`, the call was inactive.
On the same count and under the same terms, in the case of `CCCCCCCCCCCCCCN(CCO)CCO` it was “inactive”.
The same measure, in the same setting: in the case of `CCCN(CCC)S(=O)(=O)c1ccc(C(=O)O)cc1` it was “inactive”.
Same read-out and setting: for `C[C@H](CCC(=O)NCC(=O)O)[C@H]1CC[C@H]2[C@@H]3[C@H](O)C[C@@H]4C[C@H](O)CC[C@]4(C)[C@H]3C[C@H](O)[C@]12C` the value was “inactive”.
Consider `CC(Oc1cc(Cl)ccc1Cl)C(=O)O` (stereo not drawn), for which the molecule was classed as inactive.
Same read-out and setting: for `C=C(C)C1CC=C(C)C(=O)C1` (stereo not drawn) the value was “inactive”.

System in the next assay: not listed separately
Kind of assay: ATG_MRE_CIS: Attagene CIS-FACTORIAL HepG2 Assay for human Metal Responsive Element (MRE) (AID 2282954). The conditions noted are these: HepG2 MRE cis-reporter transcription, Attagene multiplex; actives raise or lower the signal. The essentials: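 Transient MRTU transfection of HepG2 (FuGene 6); 24 h dosing; total RNA → oligo(dT) RT, PCR, 6-FAM primer extension, HpaI cut, CE. Bidirectional fit vs DMSO.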
With `O=C(c1ccccc1)C(O)c1ccccc1` (stereo not drawn), the molecule was called inactive.
Still for that read-out and setting: for `Cc1ccc2c(c1)C(=O)OC2=O` the value was “inactive”.
Same read-out and setting: for `CCCCCCCCc1ccc(S(=O)(=O)O)cc1` the value was “inactive”; for `CCCCCCC(CO)CCCC` (stereo not drawn), “inactive”; for `Nc1ccc2cc(S(=O)(=O)O)cc(O)c2c1N=Nc1ccccc1C(F)(F)F`, “inactive”.
Same read-out and setting: in the case of `CCCOCCO` it was “inactive”; in that of `COCCc1ccc(OCC(O)CNC(C)C)cc1` (stereo not drawn), “inactive”.
For `FC(F)(F)COCC(F)(F)F`, the result was inactive.
On to `O=C(Nc1ccc([N+](=O)[O-])cc1)Nc1ccc([N+](=O)[O-])cc1` (tested in a mixture with another compound), for which the outcome was inactive.
`COc1cc(Cl)c(OC)cc1N`: the outcome was inactive.
For `CCCCCC(C=O)=Cc1ccccc1`, the outcome was inactive.
As to `CSc1c(Cl)c(Cl)c(Cl)c(Cl)c1Cl`, the AC50 is 100 µM (active).
On to `CCCC1O[C@@H]2C[C@H]3[C@@H]4CCC5=CC(=O)C=C[C@]5(C)[C@H]4[C@@H](O)C[C@]3(C)[C@]2(C(=O)CO)O1` (stereo partly drawn), for which the molecule was classed as inactive.
The same measure, in the same setting: for `C=C(CC(=O)O)C(=O)O` the value was “inactive”; for `O=C(O)CNc1ccccc1`, “inactive”.
In the case of `C[C@H]1O[C@@H](O[C@H]2[C@@H](O)C[C@H](O[C@H]3[C@@H](O)C[C@H](O[C@H]4CC[C@@]5(C)[C@H](CC[C@@H]6[C@@H]5C[C@@H](O)[C@]5(C)[C@@H](C7=CC(=O)OC7)CC[C@]65O)C4)O[C@@H]3C)O[C@@H]2C)C[C@H](O)[C@@H]1O`, the AC50 was 0.182 µM (active).
Turning to `CCc1ccc(O)cc1`, the outcome was inactive.
The same measure, in the same setting: in the case of `CCCC[P+](CCCC)(CCCC)CCCC` it was “inactive”; in that of `NC(=S)NNC(N)=S`, “inactive”.
Regarding `O=C1OC[C@H](Cc2cccc(O)c2)[C@H]1Cc1cccc(O)c1`, the call was inactive.
`C=CCOC(=O)CCCCCC`: the call was inactive.
On to `Nc1ccn([C@H]2CS[C@@H](CO)O2)c(=O)n1`, for which the result was inactive.
`CCCCC1CCC(O)CC1` (stereo not drawn): the outcome was inactive.
Same read-out and setting: for `COc1cccc(OC)c1O` the value was “inactive”.
In the case of `Cc1c(OCC(F)(F)F)ccnc1CS(=O)c1nc2ccccc2[nH]1` (stereo not drawn), the AC50 is 73.1 µM (active).
Consider `CCC1(c2ccccc2)C(=O)NCNC1=O`, for which the result was inactive.
As to `CSCCC=O`, the outcome was inactive.
In the case of `C=C1CC[C@H](O)C/C1=C/C=C1\CCC[C@]2(C)[C@@H]([C@H](C)/C=C/[C@H](C)C(C)C)CC[C@@H]12`, the outcome was inactive.
Turning to `CC(=O)Nc1ccc(C(=O)CCl)cc1`, the AC50 is 16.1 µM (active).
In the case of `CCCC(C)=O`, the molecule was classed as inactive.
As to `CS(=O)(=O)c1ccc(C2=C(c3ccccc3)C(=O)OC2)cc1`, the call was inactive.
Same read-out and setting: in the case of `CCCCCCOCCOCCO` it was “inactive”; in that of `O=C(O)COCC(=O)O`, “inactive”; in that of `CC[N+](C)(CC)CC`, “inactive”.
The same measure, in the same setting: for `CCCCCCCCCCCCCCN(CCO)CCO` the value was “inactive”.
Take `CCCN(CCC)S(=O)(=O)c1ccc(C(=O)O)cc1`: the molecule was called inactive.
As to `C[C@H](CCC(=O)NCC(=O)O)[C@H]1CC[C@H]2[C@@H]3[C@H](O)C[C@@H]4C[C@H](O)CC[C@]4(C)[C@H]3C[C@H](O)[C@]12C`, the outcome was inactive.
Take `CC(Oc1cc(Cl)ccc1Cl)C(=O)O` (stereo not drawn): the molecule was called inactive.
Still for that read-out and setting: in the case of `C=C(C)C1CC=C(C)C(=O)C1` (stereo not drawn) it was “inactive”.
